Inconclusive results are not listed. Activity calls are given as the source filed them.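 The calls were made as follows, unless noted: active = inhibition above the screen-wide mean plus 3 SD, about 51%; inactive = the rest.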
Assays:
[1] = rapamycin-like changes in RPL19A-GFP expression – cell-based, S. cerevisiae, multiplex flow cytometry, primary screen (AID 1862; in the data active = percent of DMSO control GFP below about 86%;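 also: lower values mimic rapamycin by blocking the RPL19A rise seen in DMSO cells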); details: S. cerevisiae RPL19A-GFP strain, flow cytometry fluorescence, 3 h; at 10 µM; stronger effect = lower value
[2] = TOR pathway GLN3 branch reporter MEP2-GFP changes – S. cerevisiae, multiplex flow cytometry, primary screen (AID 1867;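 active = GFP response, as percent of the DMSO control, above the screen-wide mean plus 3 SD, about 139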;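 also: median GFP channel fluorescence of barcode-gated MEP2-GFP cells measured by flow cytometry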); details: S. cerevisiae MEP2-GFP strain, 3 h, at 10 µM, stronger effect = higher value, 100% means same as DMSO wells
[3] = TOR pathway RTG branch CIT2 reporter changes – S. cerevisiae, GFP fusion, multiplex flow cytometry, primary screen (AID 1870;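 active = percent response above a set limit, the screen-wide mean plus 3 SD, cut at about 130% in these data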;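 also: barcoded CIT2-GFP strain pooled with four other GFP strains with rapamycin as positive control; median GFP fluorescence per well over plate mean of DMSO wells so 100% = DMSO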); details: S. cerevisiae CIT2-GFP expression, 3 h, at 10 µM, stronger effect = higher value
[4] = TOR pathway LAP4-GFP level changes – S. cerevisiae, multiplex flow cytometry, primary screen (AID 1873;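 active = GFP signal, as percent of the solvent control, above the screen mean plus 3 SD, about 149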); details: S. cerevisiae LAP4-GFP expression, 3 h, at 10 µM, stronger effect = higher value
[5] = yeast AGP1-GFP level changes, GLN3 branch – cell-based, multiplex flow cytometry, S. cerevisiae, primary screen (AID 1887;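 active = GFP signal above the screen-wide mean plus 3 SD, that is over about 124.5% of the solvent control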;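 also: AGP1-GFP fusion strain of S. cerevisiae within a five-strain barcoded multiplex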); details: 3 h, at 10 µM, stronger effect = higher value
[6] = reduced mouse 2C T cell binding to pMHC/ICAM-1 vesicles – MLPCN validation set, flow cytometry, LFA-1/ICAM-1 modulator project, pilot screen (AID 2523;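 active = response below a set limit, under 55% cells CD8-positive and vesicle-bound, and CD8 cells' 90th-percentile brightness under 279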;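 as to vesicle binding response: mean PE anti-B7-1 fluorescence of CD8+ cells relative to row control; 100% = QL9-loaded vesicles with DMSO vehicle in the same plate row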); details: 2C mouse CD8+ T cells, at 7 µM, stronger effect = lower value; double positive events: measured here: CD8+/vesicle+ event percentage
[7] = target: Integrin beta-1 (Homo sapiens) + Integrin alpha-4 (Homo sapiens) (UniProt P13612+P05556); experiment: alpha4beta1 integrin LIBS antibody binding reduction – U937 cells, HUTS-21 mAb, flow cytometry, validation set, VLA-4 allosteric modulator project, pilot screen (AID 2674;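 active = inhibition above 50%, about 3 SD of the validation set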;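 also: antibody binding induced by the VLA-4 ligand LDV present at three times its Kd; 0% = LDV ligand with antibody and no compound and 100% = antibody without LDV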); details: HUTS-21 LIBS mAb binding, at 6.7 µM, stronger effect = higher value, binding induced by LDV ligand
Chain of Integrin beta-1 (Homo sapiens) + Integrin alpha-4 (Homo sapiens) (P05556 whole entry, looked up): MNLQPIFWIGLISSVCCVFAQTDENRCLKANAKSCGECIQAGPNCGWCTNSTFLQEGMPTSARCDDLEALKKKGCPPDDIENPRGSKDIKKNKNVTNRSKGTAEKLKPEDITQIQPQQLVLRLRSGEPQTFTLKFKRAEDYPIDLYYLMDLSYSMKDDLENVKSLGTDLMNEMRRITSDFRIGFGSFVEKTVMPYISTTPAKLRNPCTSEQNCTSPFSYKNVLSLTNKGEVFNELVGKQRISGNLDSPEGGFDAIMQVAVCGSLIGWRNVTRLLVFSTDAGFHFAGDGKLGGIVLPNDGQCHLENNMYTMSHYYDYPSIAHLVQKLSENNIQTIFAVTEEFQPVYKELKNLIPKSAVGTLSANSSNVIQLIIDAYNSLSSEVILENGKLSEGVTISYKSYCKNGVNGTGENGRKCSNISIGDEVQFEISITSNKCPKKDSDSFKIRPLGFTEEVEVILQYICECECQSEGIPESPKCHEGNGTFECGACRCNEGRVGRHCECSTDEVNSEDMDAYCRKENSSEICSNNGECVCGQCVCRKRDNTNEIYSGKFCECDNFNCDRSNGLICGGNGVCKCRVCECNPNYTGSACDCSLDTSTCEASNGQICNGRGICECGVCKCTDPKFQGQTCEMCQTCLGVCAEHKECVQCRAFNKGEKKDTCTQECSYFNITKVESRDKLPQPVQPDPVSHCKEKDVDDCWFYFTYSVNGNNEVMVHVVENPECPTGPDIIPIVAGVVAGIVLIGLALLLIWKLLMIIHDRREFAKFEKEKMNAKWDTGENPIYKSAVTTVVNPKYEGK
Chain of Integrin beta-1 (Homo sapiens) + Integrin alpha-4 (Homo sapiens) (P13612 whole entry, looked up): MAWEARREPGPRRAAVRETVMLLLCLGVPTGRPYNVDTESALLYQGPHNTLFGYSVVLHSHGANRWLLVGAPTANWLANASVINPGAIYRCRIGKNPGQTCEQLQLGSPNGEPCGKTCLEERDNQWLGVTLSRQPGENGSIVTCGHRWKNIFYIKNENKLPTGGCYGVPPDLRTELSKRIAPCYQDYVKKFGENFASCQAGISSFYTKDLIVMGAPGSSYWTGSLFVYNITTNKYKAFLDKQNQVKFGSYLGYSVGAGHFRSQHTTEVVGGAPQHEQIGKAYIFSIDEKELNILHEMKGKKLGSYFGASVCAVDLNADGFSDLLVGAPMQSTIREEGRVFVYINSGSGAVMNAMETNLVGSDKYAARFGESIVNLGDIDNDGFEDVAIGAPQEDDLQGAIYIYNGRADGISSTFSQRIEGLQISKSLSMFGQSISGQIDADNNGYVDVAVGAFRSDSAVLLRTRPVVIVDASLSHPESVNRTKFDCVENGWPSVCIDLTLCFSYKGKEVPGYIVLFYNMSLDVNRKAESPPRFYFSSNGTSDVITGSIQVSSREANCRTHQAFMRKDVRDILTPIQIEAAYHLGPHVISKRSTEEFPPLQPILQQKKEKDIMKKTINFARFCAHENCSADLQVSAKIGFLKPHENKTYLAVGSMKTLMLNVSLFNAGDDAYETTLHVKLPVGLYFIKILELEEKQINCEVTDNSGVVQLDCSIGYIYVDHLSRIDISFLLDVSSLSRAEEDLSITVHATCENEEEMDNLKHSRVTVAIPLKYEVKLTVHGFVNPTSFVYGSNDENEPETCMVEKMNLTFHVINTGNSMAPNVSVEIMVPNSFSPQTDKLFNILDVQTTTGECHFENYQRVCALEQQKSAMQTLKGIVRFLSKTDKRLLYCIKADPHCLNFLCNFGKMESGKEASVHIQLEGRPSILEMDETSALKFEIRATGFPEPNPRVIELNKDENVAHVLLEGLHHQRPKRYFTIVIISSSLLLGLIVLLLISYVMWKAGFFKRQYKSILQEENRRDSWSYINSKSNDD

[8] = calorie-restriction mimetic ROS inhibitors, yeast – validation compound set, pilot screen (AID 2706;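 active = superoxide response below 65% of plate, a cut near 3 SD across the whole screen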;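 also: yeast exposed to compound for one week at 30 degrees C before staining; 100% = mean of all compound wells on the same plate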); details: S. cerevisiae aging, superoxide DHE fluorescence; at 10 µM; stronger effect = lower value
[9] = target: Beta-adrenergic receptor kinase 1 (Homo sapiens) (UniProt P25098); experiment: GRK2 binders displacing RNA aptamer, biochemical, validation, human GRK2, bead flow cytometry (AID 488806;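 active = aptamer binding inhibition above 30%, about 3 SD of noise from non-fluorescent compounds; inactive = inhibition at or below 30%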); details: bead-bound GRK2, FAM-aptamer displacement, at 10 µM, stronger effect = higher value
Chain of Beta-adrenergic receptor kinase 1 (Homo sapiens) (P25098 whole entry, looked up): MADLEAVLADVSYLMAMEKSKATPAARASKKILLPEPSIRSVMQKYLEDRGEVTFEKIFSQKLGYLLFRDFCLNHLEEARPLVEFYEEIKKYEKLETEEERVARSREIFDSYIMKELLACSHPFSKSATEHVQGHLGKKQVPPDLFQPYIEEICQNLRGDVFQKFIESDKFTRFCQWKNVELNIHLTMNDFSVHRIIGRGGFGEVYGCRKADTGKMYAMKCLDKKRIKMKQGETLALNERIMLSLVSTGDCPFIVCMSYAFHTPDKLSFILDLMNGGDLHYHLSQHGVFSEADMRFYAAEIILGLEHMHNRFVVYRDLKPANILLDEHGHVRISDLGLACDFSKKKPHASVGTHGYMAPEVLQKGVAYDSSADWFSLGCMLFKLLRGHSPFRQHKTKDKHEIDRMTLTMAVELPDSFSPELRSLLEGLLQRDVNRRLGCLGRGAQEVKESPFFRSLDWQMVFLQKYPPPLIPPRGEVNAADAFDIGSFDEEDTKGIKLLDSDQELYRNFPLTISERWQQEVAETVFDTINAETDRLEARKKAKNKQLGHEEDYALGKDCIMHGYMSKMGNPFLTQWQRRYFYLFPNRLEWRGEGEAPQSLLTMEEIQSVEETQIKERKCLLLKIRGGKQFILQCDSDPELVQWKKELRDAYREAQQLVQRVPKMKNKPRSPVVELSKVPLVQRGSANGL

[10] = target: Beta-2 adrenergic receptor (Homo sapiens) (UniProt P07550); experiment: agonist-induced loss of surface beta2AR – cell-based, FAP fluorogen, flow cytometry, validation set, pilot screen (AID 504459;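 active = percent response above 42, roughly 3 SD of non-fluorescent test compounds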;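 also: agonist-driven loss of surface beta2AR via internalization measured by FAP dye flow cytometry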); details: Am2.2-beta2AR cells, at 10 µM, stronger effect = higher value
Chain of Beta-2 adrenergic receptor (Homo sapiens) (P07550 whole entry, looked up): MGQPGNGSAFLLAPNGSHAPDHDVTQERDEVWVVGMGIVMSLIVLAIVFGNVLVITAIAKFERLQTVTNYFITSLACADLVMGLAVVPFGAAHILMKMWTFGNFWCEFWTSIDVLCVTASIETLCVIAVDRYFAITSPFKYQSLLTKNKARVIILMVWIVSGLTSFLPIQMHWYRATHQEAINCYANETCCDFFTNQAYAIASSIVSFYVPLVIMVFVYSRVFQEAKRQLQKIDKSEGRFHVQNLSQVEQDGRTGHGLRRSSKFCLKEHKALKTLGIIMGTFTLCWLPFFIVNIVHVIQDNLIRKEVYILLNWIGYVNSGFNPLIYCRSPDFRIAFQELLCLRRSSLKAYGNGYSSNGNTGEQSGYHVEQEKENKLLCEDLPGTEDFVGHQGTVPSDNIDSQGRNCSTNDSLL

[11] = target: AP-2 complex subunit beta (Homo sapiens) (UniProt P63010); experiment: beta-arrestin/AP2 interaction blockers – biochemical, validation set, GST-AP2 beads, flow cytometry, pilot screen (AID 504541;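 active = inhibition above 54%, about 3 SD of non-fluorescent compounds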;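 also: AP2 carries R879A mutation and is captured from E. coli lysate; bead-bound FITC arrestin peptide fluorescence measuring arrestin peptide binding to AP2; 0% = DMSO wells and 100% = excess unlabeled arrestin peptide control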); details: FITC arrestin peptide, at 10 µM, stronger effect = higher value, AP2 beta2 appendage fragment, R879A mutant
Chain of AP-2 complex subunit beta (Homo sapiens) (P63010 whole entry, looked up, the tested form may be a part, one chain of several): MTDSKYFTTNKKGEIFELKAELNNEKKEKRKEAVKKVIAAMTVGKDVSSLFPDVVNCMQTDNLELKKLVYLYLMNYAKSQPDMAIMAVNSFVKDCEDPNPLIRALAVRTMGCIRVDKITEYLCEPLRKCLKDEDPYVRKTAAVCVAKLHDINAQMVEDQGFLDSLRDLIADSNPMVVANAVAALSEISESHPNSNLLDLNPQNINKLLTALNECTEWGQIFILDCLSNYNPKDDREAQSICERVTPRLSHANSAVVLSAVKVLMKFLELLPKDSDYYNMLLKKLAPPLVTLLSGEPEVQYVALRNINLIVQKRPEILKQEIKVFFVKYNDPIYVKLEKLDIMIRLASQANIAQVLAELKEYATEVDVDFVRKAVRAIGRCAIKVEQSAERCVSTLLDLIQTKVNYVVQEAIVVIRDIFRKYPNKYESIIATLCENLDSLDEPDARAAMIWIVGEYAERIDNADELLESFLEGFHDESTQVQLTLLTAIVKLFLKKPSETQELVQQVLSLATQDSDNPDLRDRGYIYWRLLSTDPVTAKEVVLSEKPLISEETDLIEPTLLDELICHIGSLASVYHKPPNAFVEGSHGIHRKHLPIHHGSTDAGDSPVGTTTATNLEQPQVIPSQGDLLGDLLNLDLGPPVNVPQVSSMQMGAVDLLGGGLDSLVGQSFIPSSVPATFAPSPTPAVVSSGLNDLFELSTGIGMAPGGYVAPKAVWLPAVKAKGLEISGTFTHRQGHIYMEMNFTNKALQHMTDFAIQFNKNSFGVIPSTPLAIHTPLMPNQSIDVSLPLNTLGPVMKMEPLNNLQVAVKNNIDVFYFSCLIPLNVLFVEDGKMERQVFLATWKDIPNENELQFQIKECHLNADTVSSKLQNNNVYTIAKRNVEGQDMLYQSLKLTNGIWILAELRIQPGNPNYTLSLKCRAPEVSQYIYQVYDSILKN

[12] = cytosolic pH regulators acting via V-ATPase – S. cerevisiae, pHLuorin, HTS validation (AID 504600; in the data active = response above about 15%;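 also: plate controls were DMSO for no effect and reference compound for full effect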); details: V-ATPase proton transport, at 10 µM, stronger effect = higher value
[13] = system: anti-desmoglein-3 scFv antibody binding to human DSG3; experiment: blockers of pathogenic pemphigus antibody–desmoglein-3 binding – biochemical, validation compound set, bead-based, flow cytometry, pilot screen (AID 588368;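 active = binding below the plate cutoff, the plate median minus 3 SD, with a reading above zero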;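 also: signal is the median channel fluorescence of bead-bound GFP antibody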); details: Protein G beads, DSG3-Fc, scFv-GFP binding, at 10 µM, stronger effect = lower value
[14] = Nile Red efflux blockade in pump-expressing yeast – validation compound set, multiplex, phenotypic, pilot screen (AID 588506;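 active = efflux inhibition above 0.42, the validation set average plus 4 SD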;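 also: Nile Red retained in cells so higher fluorescence means more efflux inhibition; 0 = negative control wells and 1 = enniatin B 25 µM full block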); details: S. cerevisiae pump-expressing triplex, Nile Red efflux flow cytometry; at 10 µM; stronger effect = higher value; the pumps come from Candida albicans
[15] = target: ATP-binding cassette sub-family B member 6 (Homo sapiens) (UniProt Q9NP58); experiment: blockers of ABCB6-driven porphyrin uptake – K562-ABCB6 cells, flow cytometry, validation set, pilot screen (AID 588550); details: K562-ABCB6 porphyrin accumulation, 1 h, at 10 µM, stronger effect = higher value;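 also: 0% = DMSO wells and 100% = benzethonium chloride 70 µM positive control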
Chain of ATP-binding cassette sub-family B member 6 (Homo sapiens) (Q9NP58 whole entry, looked up): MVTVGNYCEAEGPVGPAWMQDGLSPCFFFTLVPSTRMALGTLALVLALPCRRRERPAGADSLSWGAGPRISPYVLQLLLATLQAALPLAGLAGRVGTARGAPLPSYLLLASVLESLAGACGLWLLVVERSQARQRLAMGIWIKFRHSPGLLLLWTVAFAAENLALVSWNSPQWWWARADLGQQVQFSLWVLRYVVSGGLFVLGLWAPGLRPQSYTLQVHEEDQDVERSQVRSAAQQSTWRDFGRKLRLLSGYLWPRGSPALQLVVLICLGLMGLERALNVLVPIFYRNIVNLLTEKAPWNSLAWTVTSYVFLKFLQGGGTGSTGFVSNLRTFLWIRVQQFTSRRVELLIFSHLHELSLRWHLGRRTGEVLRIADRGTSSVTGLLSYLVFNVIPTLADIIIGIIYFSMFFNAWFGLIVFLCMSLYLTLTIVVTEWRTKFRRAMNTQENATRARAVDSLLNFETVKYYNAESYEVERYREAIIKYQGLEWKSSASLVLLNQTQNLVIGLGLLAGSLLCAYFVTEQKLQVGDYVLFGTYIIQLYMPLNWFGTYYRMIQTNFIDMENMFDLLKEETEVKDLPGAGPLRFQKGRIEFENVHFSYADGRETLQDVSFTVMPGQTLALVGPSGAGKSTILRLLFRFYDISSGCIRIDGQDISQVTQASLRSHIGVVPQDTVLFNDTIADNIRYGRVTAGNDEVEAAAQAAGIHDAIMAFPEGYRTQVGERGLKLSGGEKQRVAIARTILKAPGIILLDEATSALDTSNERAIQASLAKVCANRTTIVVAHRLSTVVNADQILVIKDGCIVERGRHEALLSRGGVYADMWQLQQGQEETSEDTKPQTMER

[16] = AML differentiation inducers, ER-HoxA9 marrow cells – cell-based, GFP/MAC1 double positive, flow cytometry, validation set, primary screen (AID 588685;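 active = differentiation response of at least 50%, scaled between solvent and reference control, from cells with both markers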;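 also: compound exposure lasts four days before antibody staining and flow analysis; 0% = DMSO wells and 100% = 5 µM fulvestrant positive control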); details: stronger effect = higher value, normalized: vehicle 0, fulvestrant 100

Cc1[nH]nc(-c2ccc(O)cc2O)c1Oc1ccccc1
61.9%: double positive events [6]
inactive: percent of DMSO control GFP [1] 106% | GFP response vs DMSO [2] 100% | percent response of DMSO control [3] 114% | GFP response vs DMSO [4] 93.3% | GFP response, % of DMSO [5] 103% | vesicle binding response [6] 53.1% | inhibition [7] 4.73% | superoxide response (% of plate) [8] 95.8% | aptamer binding inhibition [9] 1% | response [10] -4.61% | inhibition [11] -10.9% | response [12] -4.45% | binding (% of control) [13] 96.3% | efflux inhibition (fraction of control) [14] -0.32 | inhibition [15] 3% | differentiation response [16] 8.06%

COc1ccc(CN2CCCCC2C(=O)Nc2ccc(OC)c(OCC(C)C)c2)cc1OC (stereo not drawn)
active: vesicle binding response [6] 29%
inactive: percent of DMSO control GFP [1] 100% | GFP response vs DMSO [2] 103% | percent response of DMSO control [3] 101% | GFP response vs DMSO [4] 90.7% | GFP response, % of DMSO [5] 104% | inhibition [7] -0.45% | superoxide response (% of plate) [8] 95% | aptamer binding inhibition [9] 2% | response [10] -10.2% | inhibition [11] 18.5% | response [12] -0.65% | binding (% of control) [13] 95.9% | efflux inhibition (fraction of control) [14] -0.35 | inhibition [15] 4% | differentiation response [16] 2.2%
54.3%: double positive events [6]

Cn1c(=O)[nH]c2nnc(-c3ccc(Cl)c(Cl)c3)nc2c1=O
inactive: percent of DMSO control GFP [1] 103% | GFP response vs DMSO [2] 102% | percent response of DMSO control [3] 105% | GFP response vs DMSO [4] 98% | GFP response, % of DMSO [5] 104% | vesicle binding response [6] 133% | inhibition [7] 2.93% | superoxide response (% of plate) [8] 73.3% | aptamer binding inhibition [9] 9% | response [10] 9.11% | inhibition [11] 5.98% | response [12] 0.72% | binding (% of control) [13] 101% | efflux inhibition (fraction of control) [14] -0.21 | inhibition [15] -7% | differentiation response [16] -13.3%
61.9%: double positive events [6]

COc1ccccc1/C=C/C(=O)c1c2c(c(C)[nH]c1=O)CCCC2
65.9%: double positive events [6]
inactive: percent of DMSO control GFP [1] 97.8% | GFP response vs DMSO [2] 96.6% | percent response of DMSO control [3] 96.4% | GFP response vs DMSO [4] 104% | GFP response, % of DMSO [5] 114% | vesicle binding response [6] 192% | inhibition [7] 17.6% | superoxide response (% of plate) [8] 107% | aptamer binding inhibition [9] 8% | response [10] -4.6% | inhibition [11] 1.34% | binding (% of control) [13] 106% | efflux inhibition (fraction of control) [14] -0.13 | inhibition [15] 4% | differentiation response [16] 15.7%
active: response [12] 17.4%

N#C/C(=C/c1ccccc1)C(=O)NCc1ccccc1
inactive: percent of DMSO control GFP [1] 97.4% | GFP response vs DMSO [2] 108% | percent response of DMSO control [3] 101% | GFP response vs DMSO [4] 106% | GFP response, % of DMSO [5] 102% | vesicle binding response [6] 197% | inhibition [7] 7.76% | superoxide response (% of plate) [8] 95.8% | aptamer binding inhibition [9] 0% | response [10] -0.74% | inhibition [11] 8.66% | response [12] -0.63% | binding (% of control) [13] 101% | efflux inhibition (fraction of control) [14] -0.06 | inhibition [15] 3% | differentiation response [16] -18.4%
58%: double positive events [6]

CC12CCC(C(=O)NNc3ccccc3)(C(=O)C1=O)C2(C)C (stereo not drawn)
inactive: percent of DMSO control GFP [1] 104% | GFP response vs DMSO [2] 97.4% | percent response of DMSO control [3] 102% | GFP response vs DMSO [4] 94.8% | GFP response, % of DMSO [5] 100% | vesicle binding response [6] 217% | inhibition [7] -30.5% | superoxide response (% of plate) [8] 105% | aptamer binding inhibition [9] 8% | response [10] -5.89% | inhibition [11] 19.1% | response [12] -0.25% | binding (% of control) [13] 101% | efflux inhibition (fraction of control) [14] -0.03 | inhibition [15] -14% | differentiation response [16] 15.2%
62%: double positive events [6]

O=C(CC(NC(=O)OCc1ccccc1)C(=O)O)OCc1ccccc1 (stereo not drawn)
63.2%: double positive events [6]
inactive: percent of DMSO control GFP [1] 106% | GFP response vs DMSO [2] 99.3% | percent response of DMSO control [3] 107% | GFP response vs DMSO [4] 98% | GFP response, % of DMSO [5] 99.5% | vesicle binding response [6] 160% | inhibition [7] 18.2% | superoxide response (% of plate) [8] 94.6% | aptamer binding inhibition [9] 4% | response [10] -5.78% | inhibition [11] -5.06% | response [12] -3.27% | binding (% of control) [13] 97.1% | efflux inhibition (fraction of control) [14] -0.07 | inhibition [15] 22% | differentiation response [16] -2.69%

COCc1cc(=O)[nH]c(/N=C(\N)Nc2ccc(Oc3ccccc3)cc2)n1
60.6%: double positive events [6]
inactive: percent of DMSO control GFP [1] 96.9% | GFP response vs DMSO [2] 118% | percent response of DMSO control [3] 83.4% | GFP response vs DMSO [4] 109% | GFP response, % of DMSO [5] 97.8% | vesicle binding response [6] 216% | inhibition [7] -1.79% | superoxide response (% of plate) [8] 94.8% | aptamer binding inhibition [9] 2% | response [10] 17.9% | inhibition [11] -1.38% | response [12] -1.49% | binding (% of control) [13] 99.3% | efflux inhibition (fraction of control) [14] 0.01 | inhibition [15] 12% | differentiation response [16] 10.4%

NC[C@H]1O[C@H](O[C@H]2[C@H](O)[C@@H](O[C@H]3O[C@H](CO)[C@@H](O)[C@H](N)[C@H]3O)[C@H](N)C[C@@H]2N)[C@H](N)C[C@@H]1O
63.2%: double positive events [6]
inactive: percent of DMSO control GFP [1] 101% | GFP response vs DMSO [2] 102% | percent response of DMSO control [3] 95.1% | GFP response vs DMSO [4] 109% | GFP response, % of DMSO [5] 110% | vesicle binding response [6] 273% | inhibition [7] 12.5% | superoxide response (% of plate) [8] 110% | aptamer binding inhibition [9] 3% | response [10] -5.14% | inhibition [11] -4.09% | response [12] -21.1% | binding (% of control) [13] 109% | efflux inhibition (fraction of control) [14] 0.04 | inhibition [15] 2% | differentiation response [16] -7.94%

Reference: PubChem BioAssay
